PubChem BioAssay (Tox21)
Where “and” joins values, the source holds several entries; their conditions need not be identical. Equal values may be shown once. Inconclusive results are not listed. Entries that show only a call come without a potency. Some structures have more than one record in an assay (separate samples or runs), and their calls can disagree. Calls of active or inactive are those of the source. Calls come from the whole dose curve; as a rule, active = well fitted cell-killing curve with a large enough effect in the repeat runs; inconclusive = weak or mixed curves; inactive = no such curve, though single readings can be large or run the other way.
Potency is the fitted concentration of half-maximal effect.

Experiment: qHTS assay to identify small molecule antagonists of the peroxisome proliferator-activated receptor delta (PPARd) signaling pathway - cell viability counter screen (AID 743213); note: nearly all actives have a fitted effect of over 50% in size
Conditions: PPARd-bla HEK293H viability, CellTiter-Glo luminescence, 17 h; series mostly up to 62 µM; viability change, negative = cytotoxic: at the top concentration
Summary of the method: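 Cytotoxicity counter screen: CellTiter-Glo luminescence read 30 min after addition, in the same wells as the reporter assay. There, PPARd UAS-bla HEK293H cells (3000/well) were treated 17 h at 37 C with compound and 300 nM L165041.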
In the case of `CO[C@H]1C=CO[C@@]2(C)Oc3c(C)c(O)c4c(O)c(c(/C=N/N5CCN(C)CC5)c(O)c4c3C2=O)NC(=O)/C(C)=C\C=C[C@H](C)[C@H](O)[C@@H](C)[C@@H](O)[C@@H](C)[C@H](OC(C)=O)[C@@H]1C`, the Potency is reported as “inactive”. For `NC(=O)NO`, the Potency was “inactive”. In the case of `CC1=C(/C=C/C(C)=C/C=C/C(C)=C/C(=O)O)C(C)(C)CCC1`, the Potency is reported as “inactive”. For `NCCNc1cccc2ccccc12`, the Potency was 34.6 µM (active) and 30.2 µM (active) and inactive. For `c1ccc2[nH]c(-c3cscn3)nc2c1`, the “viability change, negative = cytotoxic” value was -31.2% [at 80.4 µM] (inactive). In the case of `O=C1OC(c2ccc(O)cc2)(c2ccc(O)cc2)c2ccccc21`, the Potency is reported as “inactive”. With `NC(=O)N/N=C/c1ccc([N+](=O)[O-])o1` the “viability change, negative = cytotoxic” value was -0.408% (inactive). In the case of `CC1=NN(c2ccccc2)C(=O)C1`, the Potency is reported as “inactive”. In the case of `Cc1cccc(Nc2cc(Cl)nc(SCC(=O)O)n2)c1C`, the Potency is reported as “inactive”. With `CCc1cc(C(N)=S)ccn1` the Potency was “inactive”. For `C[C@]12C[C@H](O)[C@H]3[C@@H](CCC4=CC(=O)CC[C@@]43C)[C@@H]1CC[C@@H]2C(=O)CO`, the Potency was “inactive”. For `CCn1cc(C(=O)O)c(=O)c2ccc(C)nc21`, the Potency was “inactive”. With `CC(=O)/C=C/C1=C(C)CCCC1(C)C` the Potency was “inactive”. For `COc1ccccc1NC(=O)CC(C)=O`, the Potency was “inactive”. With `CC(C)=CCC/C(C)=C/CO` the Potency was “inactive”. In the case of `O=C(OCc1ccccc1)c1ccccc1`, the Potency is reported as “inactive”. In the case of `O=C(O)CN(CC(=O)O)CC(=O)O`, the Potency is reported as “inactive”. In the case of `CCCCOCCOCCSC#N`, the Potency is reported as “inactive”. With `C#C[C@]1(O)CC[C@H]2[C@@H]3CCc4cc(O)ccc4[C@H]3CC[C@@]21C` the Potency was “inactive”. For `NC(=O)c1ccc([N+](=O)[O-])cc1Cl`, the “viability change, negative = cytotoxic” value was 9.32% (inactive).
